Data reported in PubChem BioAssay AID2289 (National Center for Advancing Translational Sciences (NCATS), 2010).
Out of some 340,000 compounds screened, about 3,300 (0.97%) were called active. Inconclusive results (about 9%) are left out. Calls follow the shape of the dose curve; as a rule, active = well fitted inhibition curve with a large enough effect; inconclusive = small, poorly fitted or top-dose-only effect, or effect the other way; inactive = flat fitted curve, though single readings scatter. Some of the results follow.

Assay: qHTS Assay for Modulators of miRNAs and/or Inhibitors of miR-21; also: nearly all actives have a fitted effect of over 55% in size
Conditions: HeLa miR-21-FLuc reporter, luciferase luminescence, 48 h; actives lower the signal
Procedure, shortened: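 HeLa cells endogenously expressing miR-21, stably carrying CMV-driven firefly luciferase with a downstream miR-21 binding site, 2000 cells/well. Titrations up to approximately 40 uM, 48 hours; luciferase luminescence read.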
Potency is read from the fitted curve at half-maximal effect.

Potency, active:
Cc1ccc(C2=NN(S(C)(=O)=O)C(c3ccc4c(c3)OCO4)C2)cc1 (stereo not drawn) 0.521 µM
O=C(Nc1ccc(SC(F)(F)F)cc1)c1ccccn1 0.369 µM
CS(=O)(=O)Nc1ccc(C2=NN(S(C)(=O)=O)C(c3ccc4c(c3)OCO4)C2)cc1 (stereo not drawn) 4.65 µM
COc1ccc(-c2nc(-c3cccc(C)c3)no2)cc1OC 2.93 µM
O=C(COc1ccc2c(c1)OCO2)Nc1ccccc1C(F)(F)F 16.5 µM
CCOC(=O)c1c(C)nc(-c2ccccc2)nc1N 4.65 µM
CCOC(=O)c1cc(C(=O)Nc2ccccc2F)nn1C 1.85 µM
Cc1cccc(-c2noc(-c3ccc(Cl)cc3[N+](=O)[O-])n2)c1 1.17 µM
O=[N+]([O-])c1cccnc1NCCc1ccccc1 5.21 µM
COc1ccc2nc(-c3ccccc3)cc(OC)c2c1 14.7 µM
COC(=O)c1ccc(CSC2=NCCS2)cc1 4.65 µM
C/C(=N/NC(=O)c1ccoc1C)c1cccc(NC(=O)C2CC2)c1 1.65 µM
COc1ccc2cc(-c3ccccc3)ncc2c1 0.369 µM
O=[N+]([O-])c1cccnc1NCCNc1ncc(C(F)(F)F)cc1Cl 2.93 µM
O=C(Nc1cccnc1Cl)c1cc(-c2ccccc2O)on1 2.61 µM
CC(=O)Nc1nc(-c2ccc(Cl)cc2)ns1 1.85 µM
C=CCSc1nnc(-c2ccc([N+](=O)[O-])cc2)o1 6.56 µM
Fc1ccc(-c2nnc(Cc3ccc(Cl)cc3)o2)cc1 10.4 µM
COc1ccc(-c2noc(-c3cccnc3)n2)cc1OC 6.56 µM
CCOC(=O)c1cc(C(=O)Nc2ccc(C)c(F)c2)nn1C 4.65 µM
COc1cccc(-c2cc(C(=O)NC3CCCCC3)no2)c1 2.07 µM
O=C(N/N=C/c1ccc2c(c1)OCO2)c1cccs1 1.65 µM
C=CCC(CC(O)COCCC)C(=O)NNC(=S)Nc1ccccc1 (stereo not drawn) 13.1 µM
COc1ccc(-c2nc(-c3ccncc3)no2)cc1OC 4.65 µM
CCC(C(=O)N1CCN(c2cccc(C)c2C)CC1)n1nc(C)c2sc3ccccc3c2c1=O (stereo not drawn) 8.26 µM
CC(=O)N1N=C(c2ccc(C)cc2)CC1c1ccc2c(c1)OCO2 (stereo not drawn) 7.36 µM
CC(=O)C(C)Oc1ccc2c3c(c(=O)oc2c1C)CCCC3 (stereo not drawn) 16.5 µM
CC(=O)COc1ccc2c3c(c(=O)oc2c1C)CCCCC3 3.29 µM
